According to PubChem BioAssay (EPA / NIEHS):
Results filed as inconclusive are left out. The source made the active and inactive calls. The calls were made as follows, unless noted: active = hit-call score of the fitted dose curve at least 0.9, where 1 is the maximum; inactive = score below 0.9.

Legend:
[1] = read-out: Interleukin-8 (IL8), CXCL8 (gene 3576); test: BSK_3C_IL8: BioMAP Diversity Plus: 3C Assay for Interleukin-8 (IL8) Biomarker Activity (AID 2283020); conditions: primary human endothelial cells (HUVEC); actives raise or lower the signal
Outline: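 IL-8 was measured by ELISA in HUVEC cultures 24 h after chemical dosing, with gain or loss of signal fitted relative to DMSO. Parallel SRB total-protein staining tracked overt cytotoxicity.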

[2] = read-out: Monokine induced gamma interferon (MIG), CXCL9 (gene 4283); test: BSK_3C_MIG: BioMAP Diversity Plus: 3C Assay for Monokine induced gamma interferon (MIG) Biomarker Activity (AID 2283021); conditions: primary human endothelial cells (HUVEC); actives raise or lower the signal;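 as to AC50: MIG protein level measured by immunoassay in the treated endothelial cultures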
Outline: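 ELISA measurement of MIG in human umbilical vein endothelial cells 24 h after treatment. Cytotoxicity tracked by SRB staining in parallel cultures; gain or loss of signal fitted relative to DMSO.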

[3] = target: human Vitamin D Receptor (VDR), VDR (gene 7421) (UniProt P11473); test: ATG_VDR_TRANS: Attagene TRANS-FACTORIAL HepG2 Assay for human Vitamin D Receptor (VDR) (AID 2283022; active = hit-call score of the fitted dose curve at least 0.9, where 1 is the maximum)
Outline: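 HepG2 cells were transiently transfected with multiple GAL4-UAS reporter units, so signal reflects exogenous chimeric receptor-Gal4 activity. After 24 h compound exposure, reporter mRNA was measured by RT-PCR, fluorescent labelling and capillary electrophoresis, fitted for gain of signal versus DMSO.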

[4] = read-out: Matrix Metallopeptidase 1 (MMP1), MMP1 (gene 4312); test: BSK_BE3C_MMP1: BioMAP Diversity Plus: BE3C Assay for Matrix Metallopeptidase 1 (MMP1) Biomarker Activity (AID 2283024); conditions: primary human bronchial epithelial cells; actives raise or lower the signal
Outline: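 ELISA measurement of MMP-1 after 24 h compound exposure of primary human bronchial epithelial cells. Changes in either direction fitted relative to DMSO; parallel SRB staining checked overt cytotoxicity.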

[5] = BSK_3C_Vis: BioMAP Diversity Plus: 3C Assay for Morphology Visualization (AID 2283025); conditions: primary human endothelial cells (HUVEC);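 also: fitted both ways so gain or loss versus DMSO counts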;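 as to AC50: light microscopy image of cell morphology used as background control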
Outline: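 Light-microscopy visualization of HUVEC cultures at 24 h post-treatment, with DMSO as baseline for bidirectional fitting.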

[6] = read-out: Pselectin, SELP (gene 6403); test: BSK_4H_Pselectin: BioMAP Diversity Plus: 4H Assay for Pselectin Biomarker Activity (AID 2283026); conditions: primary human endothelial cells (HUVEC); actives raise or lower the signal
Outline: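 ELISA of surface P-selectin on HUVEC, 24 h after dosing, with parallel SRB staining (0.1% after 10% TCA fixation, 560 nm) for overt cytotoxicity. Activity fitted in both directions relative to DMSO.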

[7] = BSK_4H_SRB: Viability Assessment in the BioMAP Diversity Plus: 4H Assay (AID 2283027); conditions: primary human endothelial cells (HUVEC);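 also: cells exposed to compound for 24 h before staining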;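 as to AC50: curves fitted both ways versus DMSO so AC50 may be loss or gain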
Outline: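 Cytotoxicity readout: sulforhodamine B (0.1%) staining of total protein after 10% TCA fixation, measured at 560 nm in human umbilical vein endothelium at 24 h. DMSO set the baseline; fitting was bidirectional.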

[8] = read-out: Thrombomodulin, THBD (gene 7056); test: BSK_3C_Thrombomodulin: BioMAP Diversity Plus: 3C Assay for Thrombomodulin Biomarker Activity (AID 2283029); conditions: primary human endothelial cells (HUVEC); actives raise or lower the signal
Outline: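 ELISA measurement of thrombomodulin on HUVEC surface 24 h after chemical dosing; activity fitted in both directions relative to DMSO vehicle.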

[9] = read-out: Urokinase-type plasminogen activator receptor (uPAR), PLAUR (gene 5329); test: BSK_4H_uPAR: BioMAP Diversity Plus: 4H Assay for Urokinase-type plasminogen activator receptor (uPAR) Biomarker Activity (AID 2283030); conditions: primary human endothelial cells (HUVEC); actives raise or lower the signal
Outline: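 Primary human umbilical vein endothelial cells were exposed to chemical for 24 h before cell-surface uPAR was quantified by ELISA. Activity was fitted bidirectionally against the DMSO negative control baseline.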

[10] = read-out: Vascular endothelial growth factor receptor 2 (Homo sapiens) (UniProt P35968); test: BSK_4H_VEGFRII: BioMAP Diversity Plus: 4H Assay for Vascular endothelial growth factor receptor 2 (VEGFR2) Biomarker Activity (AID 2283031); conditions: primary human endothelial cells (HUVEC); actives raise or lower the signal;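 as to AC50: cell-surface VEGFR2 protein level quantified by ELISA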
Outline: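 Primary human umbilical vein endothelial cells in the BioMAP 4H system were dosed with test chemical, and 24 h later VEGFRII was measured by ELISA. Activity was fitted bidirectionally against DMSO as negative control and baseline.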

[11] = read-out: Human Leukocyte Antigen - DR isotype (HLADR), HLA-DRA (gene 3122); test: BSK_BE3C_HLADR: BioMAP Diversity Plus: BE3C Assay for Human Leukocyte Antigen - DR isotype (HLADR) Biomarker Activity (AID 2283032); conditions: primary human bronchial epithelial cells; actives raise or lower the signal
Outline: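 Cell-surface HLA-DR ELISA readout at 24 h after dosing in the BE3C primary human lung bronchial epithelial system; gain or loss of signal against DMSO, with parallel sulforhodamine B staining of total protein for overt cytotoxicity.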

[12] = read-out: Vascular cell adhesion molecule 1 (VCAM1), VCAM1 (gene 7412); test: BSK_4H_VCAM1: BioMAP Diversity Plus: 4H Assay for Vascular cell adhesion molecule 1 (VCAM1) Biomarker Activity (AID 2283033); conditions: primary human endothelial cells (HUVEC); actives raise or lower the signal
Outline: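 VCAM-1 ELISA read 24 h after chemical dosing of HUVEC in the BioMAP 4H system, with gain or loss of signal fitted relative to DMSO. Parallel SRB staining (560 nm) checked overt cytotoxicity.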

[13] = read-out: Interferon-gamma inducible Protein 10 (IP10), CXCL10 (gene 3627); test: BSK_BE3C_IP10: BioMAP Diversity Plus: BE3C Assay for Interferon-gamma inducible Protein 10 (IP10) Biomarker Activity (AID 2283034); conditions: primary human bronchial epithelial cells; actives raise or lower the signal
Outline: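 IP-10 quantified by ELISA in human primary bronchial epithelial cell cultures at 24 hours post-dosing. Gain or loss of signal fitted relative to DMSO; parallel SRB staining assessed overt cytotoxicity.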

[14] = read-out: Transforming growth factor beta 1 (TGFb1), TGFB1 (gene 7040); test: BSK_BE3C_TGFb1: BioMAP Diversity Plus: BE3C Assay for Transforming growth factor beta 1 (TGFb1) Biomarker Activity (AID 2283036); conditions: primary human bronchial epithelial cells; actives raise or lower the signal
Outline: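 ELISA readout of TGF-b1 from human lung bronchial epithelial primary cells, taken 24 h post-treatment. Gain or loss of signal fitted relative to DMSO baseline, with parallel SRB staining for overt cytotoxicity.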

[15] = read-out: Plasminogen activator inhibitor-1 (PAI1), SERPINE1 (gene 5054); test: BSK_BE3C_PAI1: BioMAP Diversity Plus: BE3C Assay for Plasminogen activator inhibitor-1 (PAI1) Biomarker Activity (AID 2283037); conditions: primary human bronchial epithelial cells; actives raise or lower the signal
Outline: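 PAI-1 was measured by ELISA in human primary bronchial epithelial cultures 24 h after chemical dosing, with cytotoxicity checked by SRB total-protein staining in parallel cultures. Activity was fitted in both directions relative to DMSO.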

[16] = read-out: urokinase plasminogen activator (uPA), PLAU (gene 5328); test: BSK_BE3C_uPA: BioMAP Diversity Plus: BE3C Assay for urokinase plasminogen activator (uPA) Biomarker Activity (AID 2283038); conditions: primary human bronchial epithelial cells; actives raise or lower the signal
Outline: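 Human primary bronchial epithelial cells were exposed to chemical for 24 h, then uPA levels were measured by ELISA. Responses were fitted bidirectionally against DMSO as negative control and baseline. Parallel SRB staining of total protein gauged overt cytotoxicity.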

[17] = read-out: Urokinase-type plasminogen activator receptor (uPAR), PLAUR (gene 5329); test: BSK_BE3C_uPAR: BioMAP Diversity Plus: BE3C Assay for Urokinase-type plasminogen activator receptor (uPAR) Biomarker Activity (AID 2283039); conditions: primary human bronchial epithelial cells; actives raise or lower the signal
Outline: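 uPAR levels were measured by ELISA after 24 h compound treatment of primary human bronchial epithelial cells, fitted in both directions relative to DMSO. Parallel SRB staining served as the cytotoxicity read-out.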

[18] = read-out: Monokine induced gamma interferon (MIG), CXCL9 (gene 4283); test: BSK_BE3C_MIG: BioMAP Diversity Plus: BE3C Assay for Monokine induced gamma interferon (MIG) Biomarker Activity (AID 2283035); conditions: primary human bronchial epithelial cells; actives raise or lower the signal
Outline: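 hu bronchial epithelial 1° cells, 24 h cpd; MIG by ELISA; bidirectional fit, DMSO = baseline.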

[19] = BSK_BE3C_SRB: Viability Assessment in the BioMAP Diversity Plus: BE3C Assay (AID 2283028); conditions: primary human bronchial epithelial cells
Outline: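 Human primary bronchial epithelial cells were exposed to test chemicals for 24 h. Total protein in parallel cultures was then measured by staining with 0.1% sulforhodamine B after 10% TCA fixation, with absorbance read at 560 nm. Activity was fitted bidirectionally against DMSO.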

[20] = BSK_3C_SRB: Viability Assessment in the BioMAP Diversity Plus: 3C Assay (AID 2283023); conditions: primary human endothelial cells (HUVEC);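 also: fitted both ways against DMSO so a hit may be signal rise or drop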
Outline: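 Primary human umbilical vein endothelial cells in the 3C system were read 24 h after compound dosing. Total protein was stained with 0.1% sulforhodamine B after 10% TCA fixation and read at 560 nm, with bidirectional fitting against DMSO as baseline.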

Measured: AC50

human Vitamin D Receptor (VDR), VDR (gene 7421), sequence (P11473 whole entry, looked up, the tested form may be a part): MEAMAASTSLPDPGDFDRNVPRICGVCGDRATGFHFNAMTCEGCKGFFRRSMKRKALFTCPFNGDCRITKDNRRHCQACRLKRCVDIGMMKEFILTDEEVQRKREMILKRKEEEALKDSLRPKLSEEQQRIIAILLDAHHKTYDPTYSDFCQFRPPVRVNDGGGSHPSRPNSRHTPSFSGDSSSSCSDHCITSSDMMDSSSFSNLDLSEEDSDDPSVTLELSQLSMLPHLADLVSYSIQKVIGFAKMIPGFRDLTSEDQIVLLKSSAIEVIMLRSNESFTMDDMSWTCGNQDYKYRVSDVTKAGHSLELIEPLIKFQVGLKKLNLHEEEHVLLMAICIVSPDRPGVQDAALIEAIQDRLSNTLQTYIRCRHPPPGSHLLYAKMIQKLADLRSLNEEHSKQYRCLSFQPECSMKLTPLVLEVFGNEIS

CCOCN(C(=O)CCl)c1c(C)cccc1CC
inactive: [1] | [2] | [3] | [4] | [7] | [8] | [9] | [10] | [14] | [15] | [16] | [17]
active: [5] 39 µM | [6] 11.4 µM | [11] 15.3 µM | [12] 19.2 µM | [13] 16.5 µM

CC(C)(C)C(O)/C(=C\c1ccc(Cl)cc1Cl)n1cncn1 (configuration not stated)
active: [1] 32.2 µM | [4] 33.6 µM | [5] 37.2 µM | [6] 32.1 µM | [7] 15.8 µM | [9] 27.9 µM | [10] 27.4 µM | [11] 27.5 µM | [12] 27.7 µM | [13] 31.1 µM | [18] 35.1 µM | [15] 27.6 µM | [16] 30.3 µM | [17] 20 µM
inactive: [2] | [3] | [8] | [14]

CNC(=O)/C=C(\C)OP(=O)(OC)OC
inactive: [1] | [2] | [3] | [4] | [5] | [6] | [7] | [8] | [9] | [10] | [11] | [12] | [13] | [14] | [15] | [16] | [17]

COC(=O)c1ccccc1S(=O)(=O)NC(=O)Nc1nc(C)nc(OC)n1
inactive: [1] | [2] | [3] | [4] | [5] | [6] | [7] | [19] | [8] | [9] | [10] | [11] | [12] | [13] | [18] | [14] | [15] | [16]
active: [17] 0.173 µM

N#Cc1c(Cl)c(Cl)c(Cl)c(C#N)c1Cl
inactive: [3]
active: [1] 1.67 µM | [2] 2.06 µM | [20] 2.14 µM | [4] 4.1 µM | [5] 0.468 µM | [6] 0.911 µM | [7] 1.96 µM | [8] 0.148 µM | [9] 1.81 µM | [10] 1.44 µM | [11] 1.7 µM | [12] 1.16 µM | [13] 2.35 µM | [18] 3.01 µM | [14] 3.94 µM | [15] 2.5 µM | [16] 1.69 µM | [17] 3.98 µM

COP(=S)(OC)Oc1ccc(SC)c(C)c1
active: [4] 3.97 µM | [7] 5.31 µM | [17] 0.148 µM
inactive: [1] | [2] | [3] | [5] | [6] | [8] | [9] | [10] | [11] | [12] | [13] | [14] | [15] | [16]
